Compound activity from PubChem.
KinaseGlo FLuc = Counterscreen for Luciferase (Kinase-Glo TM) Inhibition. Kinase-Glo luciferase, ATP luminescence, 8 min. AID 1379, 2008. hit rate 0.28% among 200,000. Luciferin 4-monooxygenase (Photuris pensylvanica), Q27757. Potency, µM (titrated, usually from 38.3 µM), inactives show at the top dose activity change, negative = inhibition, usual class: inhibitors; also: nearly all actives have a fitted effect of over 60% in size
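Compounds were added to a substrate mix at pH 7.2 (50 mM imidazole, 10 uM ATP, within the enzyme's linear range), followed by Kinase-Glo detection reagent; luminescence was measured after 8 minutes at ambient temperature.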
RORgamma inh = qHTS for inhibitors of ROR gamma transcriptional activity; Potency, µM (titrated, usually from 53.6 µM), for inactives: at the highest dose activity change, negative = inhibition, usual class: inhibitors; Nuclear receptor ROR-gamma (Mus musculus), P51450; Drosophila S2 Gal4-RORgamma UAS-luciferase reporter, 20 h; hit rate 5.4% among 310,000; also: nearly all actives have a fitted effect of over 60% in size
Target sequence (P51450 whole entry, looked up, the tested form may be a part): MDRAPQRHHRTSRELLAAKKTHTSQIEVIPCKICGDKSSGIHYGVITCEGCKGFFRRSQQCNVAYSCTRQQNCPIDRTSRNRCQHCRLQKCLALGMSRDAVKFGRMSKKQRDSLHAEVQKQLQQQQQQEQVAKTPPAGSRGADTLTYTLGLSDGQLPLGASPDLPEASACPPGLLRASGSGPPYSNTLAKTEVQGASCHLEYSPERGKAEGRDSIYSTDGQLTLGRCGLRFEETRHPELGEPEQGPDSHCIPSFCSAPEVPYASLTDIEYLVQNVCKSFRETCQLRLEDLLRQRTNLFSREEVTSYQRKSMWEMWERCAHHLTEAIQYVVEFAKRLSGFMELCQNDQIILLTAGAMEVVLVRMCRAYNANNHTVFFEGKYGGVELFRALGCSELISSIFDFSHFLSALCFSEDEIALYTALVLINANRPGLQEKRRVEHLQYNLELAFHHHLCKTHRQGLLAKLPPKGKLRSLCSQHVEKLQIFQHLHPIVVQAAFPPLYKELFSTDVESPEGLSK
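In this cell-based reporter format, copper sulfate (700 uM final) drives Gal4–ROR gamma fusion expression from a metallothionein promoter in Drosophila Schneider cells; compounds preincubated 1 hr, reporter read after 20 hr at ambient temperature.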
Gal4-VP16 FLuc = VP16 counterscreen qHTS for inhibitors of ROR gamma transcriptional activity; Potency, µM (highest dose often 53.6 µM), for the others: top-dose activity, negative = inhibition, actives largely listed as inhibitors; hit rate 3.5% among 310,000; Drosophila S2 Gal4-VP16 UAS-luciferase, luminescence, 20 h;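 also: Gal4-VP16 expression switched on by copper sulfate through the metallothionein promoter; nearly all actives have a fitted effect of over 50% in size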
Starred values were filed as active, the others as inactive; ? = inconclusive; · = not tested or not shown; [ ] = another dose, or the depositor's remark. Hits are enriched below; roughly 6.4% of the tested compounds scored in any of these assays. Calls follow the shape of the dose curve; as a rule, active = well fitted curve in the direction sought with a large enough effect; inconclusive = small, poorly fitted or top-dose-only effect, or another doubt; inactive = no such curve, though single readings can be large; an effect the other way counts as inactive or inconclusive. % is scaled to controls: 0 for no effect and ±100 for the full control effect; potency is read from the fitted curve at half-maximal effect.

SMILES	KinaseGlo FLuc	RORgamma inh	Gal4-VP16 FLuc
CCn1c(C)nc2cc(C(=O)N/N=C/c3cccc(OC)c3O)ccc21	2%	0.32µM*	0.71µM*
Cc1ccc(CNC(=O)CN2C(=O)CSc3ccc(S(=O)(=O)N4CCCCC4)cc32)cc1	·	24%	2%
COc1cc(C(=O)NCCC(=O)N2CCC3(CC2)NCCc2[nH]cnc23)cc(OC)c1OC	·	-18%	-7%
N#CCc1ccc(NC(=O)c2ccc(S(=O)(=O)N3CCOCC3)cc2)cc1	·	10%	13%
Cc1ccc(CNC(=S)NC2CCC(C(C)(C)C)CC2)cc1 (stereo not given)	·	2.8µM*	5µM*
CCc1ccc(OCC(=O)N/N=C(\C)c2ccc(O)cc2O)cc1	2%	13µM*	?
CC(=O)/C(=C(/O)c1ccccc1)c1nc2ccccc2[nH]1	-1%	-17%	-15%
O=[N+]([O-])c1ccccc1/C=C/c1ccc2ccccc2n1	·	26%	2%
CC(C)C[C@H](NC(=O)N1CC(=O)Nc2ccccc21)C(=O)N1CCC(C(=O)O)CC1	·	-13%	2%
Cc1ccccc1NC(=O)c1ccc([N+](=O)[O-])o1	-3%	-23%	-14%
COc1ccc(NC(=S)Nn2cnnc2)c(OC)c1	·	?	0%
CCOc1ccc(NS(=O)(=O)c2ccc3c(c2)n(C)c(=O)n3C)cc1	·	42%	-12%
CSc1cccc(NC(=O)CCS(=O)(=O)c2cccc3nonc23)c1	·	-9%	-1%
O=C(Nc1ccccn1)c1csc2c1CCCC2	-4%	-26%	?
COc1cc(C(=O)Nc2ccc3c(c2)N(C(=O)CCN(C)C)c2ccccc2CC3)cc(OC)c1OC	2%	-18%	15%
C/C(=N\NC(=O)c1nc2ccccn2c1C)c1cc2ccccc2o1	3%	13µM*	?
CC1CCCCN1C(=O)c1c([N+](=O)[O-])cnn1C (stereo not given)	·	-44%	-6%
C/C(=N\Nc1cc(C)nc(-c2ccccc2O)n1)c1ccccc1	-12%	30%	8%
Cc1cccc(/C(N)=N/OC(=O)c2ccc(F)cc2)c1	11µM*	8.9µM*	22µM*
C=CCN(C(=O)c1csnn1)C(C(=O)NCc1ccc(F)cc1)c1sccc1C (stereo not given)	·	22%	6%
Cc1[nH]c2ccc3ccccc3c2c(=O)c1C/C=C/Cl	·	?	9%
Cc1ccc(C(C)C)cc1S(=O)(=O)NCc1cccnc1	-8%	?	18µM*
CNC(=O)C1CC(=O)N(CCc2ccc(C)cc2)C1 (stereo not given)	·	-3%	-7%
Brc1ccc(-c2ccc(/C=N/Nc3nc4ccccc4[nH]3)o2)cc1	?	4.5µM*	5µM*
Cc1ccccc1C(=O)O/N=C(\N)c1ccncc1	-22%	?	?
SMILES	KinaseGlo FLuc	RORgamma inh	Gal4-VP16 FLuc
C=CCOCC/C=C1/c2ccccc2C(OC)C1C (stereo not given)	·	3%[10 µM]	0%[10 µM]
Cc1cc([N+](=O)[O-])ccc1-c1ccc(/C=N/NC(=O)c2ccc(Br)o2)o1	·	7.1µM*	7.9µM*
CC(C)C(=O)Nc1ccc(NC(=S)NC(=O)c2ccc([N+](=O)[O-])cc2)cc1	-3%	10µM*	0%
O=C(O)CCCc1nc(-c2ccccc2)no1	1%	14µM*	?
CCOC(=O)N1CCN(C(=O)c2ccc3c(=O)n(CCc4ccccc4)c(=S)[nH]c3c2)CC1	-4%	7.1µM*	0%
COc1cc(/C=C2/C(=N)N3C=CSC3=NC2=O)ccc1OCCCOc1ccccc1C	-2%	4.5µM*	2.8µM*
CCCS(=O)(=O)N1CCCC(C(=O)Oc2ccc(C)c(C)c2)C1 (stereo not given)	·	-14%	-8%
CCn1c(SCC(=O)N2CCCCC2C)nc2c1c(=O)n(C)c(=O)n2C (stereo not given)	·	22%	2%
O=C(Nc1nc(-c2ccccn2)cs1)c1ccc(Br)s1	21%	1.3µM*	1.3µM*
Cc1ccc(C2=NN(C(=O)c3ccco3)C(O)(C(F)(F)F)C2)cc1 (stereo not given)	-2%	?	?
Nc1ncnc(Sc2ccc(Cl)cc2)c1[N+](=O)[O-]	-2%	-40%	6%
Cc1nn(CC(C)C)c(Cl)c1C(=O)N(C)CC(=O)Nc1c(Cl)cccc1Cl	·	21%	?
O=C(COc1ccc(Cl)cc1Cl)Nc1nnc(C2=COCCO2)o1	1%	3.2µM*	4.5µM*
Cc1cc(-c2ccccc2)nc(N(C)N)c1S(C)(=O)=O	-2%	28%	-6%
CCc1cc(C(=O)c2ccc(Br)cc2)c(NC(=O)CN(CC)CC)s1	·	6.3µM*	11µM*
CCNc1ncc2ncc(=O)n(C3CC3)c2n1	·	-14%	-18%
Cc1ccc(N2C(=O)Nc3ccc(Br)cc3C2(O)C(=O)NCCN(C)C)cc1C (stereo not given)	·	0%	1%
C/C(=N\NC(=O)c1ccccc1F)c1cccc(NC(=O)c2ccccc2)c1	·	-17%	-5%
CCN(CC)c1c([N+](=O)[O-])ncn1C	-5%	16%	1%
CCOc1ccc(C=C2SC(=O)N(CCN)C2=O)cc1	·	0.63µM*	-2%
N#C/C(=C\c1cn(Cc2ccccc2)c2ccccc12)C(=O)NCc1ccco1	4%	15%	-14%
CC(=O)NC(C(=O)c1ccccc1)C(=O)c1ccccc1	·	-11%	-17%
Cn1c(=O)c([N+](=O)[O-])c(NCCCn2ccnc2)c2ccccc21	·	4%	-2%
COc1ccc(OCCN2C(=O)c3ccccc3C2=O)c([N+](=O)[O-])c1	·	?	-5%
COc1ccc(C(C#N)c2ccc(=O)[nH]n2)cc1 (stereo not given)	-1%	-5%	2%
SMILES	KinaseGlo FLuc	RORgamma inh	Gal4-VP16 FLuc
O=C(N/N=C/c1ccc2c(c1)OCO2)c1ccc2c(c1)OCCO2	-15%	-31%	?
COCCNC(=S)N(CCc1c(C)[nH]c2ccc(C)cc12)Cc1ccco1	1%	11µM*	-10%
CCCC[C@@H]1CNC(=O)C(=O)N1CCCc1cc(OC)c(OC)c(OC)c1	·	-9%	3%
Cc1ccc2nc(-c3ccccn3)oc2c1	13µM*	10µM*	?
OC1c2ccccc2N=C2CCCN21 (stereo not given)	·	17%	7%
O=S(=O)(NCc1cn2ccccc2n1)c1cccs1	·	7%	-11%
COC(=O)C1CN(C(=O)COc2ccc(C)cc2)c2ccccc2O1 (stereo not given)	·	33%	-14%
CC1CCN(C(=O)CCS(=O)(=O)c2cc3c(cc2Cl)NC(=O)CO3)CC1	·	6%	-4%
CCn1ccnc1CN(C)Cc1nc(Cc2cccc(C(F)(F)F)c2)no1	-1%	18µM*	?
O=C(Nc1ccccc1)c1ccc(NC(=O)C2CC2)cc1	·	8%	3%
